# Biological target: Glucose transporter (Leishmania mexicana) (UniProt O61059)
# Assay: ST_JUDE_LEISH: Cytotoxicity at 2uM final concentration against transgenic Leishmania Mexicana promastigotes LmGT2 that are glucose transport deficient and complemented with the L. Mexicana glucose transporter 2. Activity is measured by DNA content using SYBR green in vitro
# Type: functional
row,Structure (SMILES),inhibition
1,Cc1csc(-c2ncc(OC[C@@H](N)Cc3ccccc3)cc2-c2ccc3[nH]nc(C)c3c2)c1,-0.58%
2,O=C(Nc1ccc(Cl)cc1)c1ccc(CN2CCCN(Cc3ccc(F)cc3)CC2)cc1,0.03%
3,N#Cc1ccc(CN2CCC(Oc3ccc(NC(=O)c4ccsc4)cc3Cl)C2)cc1 (stereo not given),8.45%
4,Cc1ccc2[nH]cc(/C=C/C(=O)NC3CCC(CCN4CCc5ccc(C#N)cc5CC4)CC3)c2c1 (stereo not given),-2.82%
5,O=C(NC1CCCCN(Cc2ccc3c(c2)OCCO3)C1)c1cc(-c2ccccc2F)cs1 (stereo not given),12.8%
6,CN(C)CCNCc1ccc(-c2ccc(-c3nc4ccccc4[nH]3)s2)cc1,12.8%
7,COc1cc2c(cc1C(F)(F)F)N(C(=O)Nc1cc(F)cc(-c3cncnc3)c1)CC2,0.07%
8,CC(C)NCc1ccc(-c2ccc(NS(=O)(=O)c3cccc4cccnc34)cc2)cc1,12.7%
9,Cn1c(=O)c2nc(-c3ccc(Cl)cc3)nnc2n(CCCC#N)c1=O,6.19%
10,CC(C)COc1ccc(Cl)cc1Cc1nc(-c2nc3ccc(CN4CCCCC4)cc3[nH]2)co1,2.91%
11,CS(=O)(=O)c1ccc(-n2nc(C(F)(F)F)cc2-c2ccc(C=NOCC(=O)O)o2)cc1,-0.38%
12,Cn1nccc1C(=O)NCCNCc1ccc(-c2cccc(-c3nc4cc(F)ccc4[nH]3)c2)cc1,-1.92%
13,CC(=NNC(S)=NCCc1ccccn1)c1ccccn1,6.19%
14,O=C(Nc1ccc(Cl)c(Cl)c1)N(Cc1ccccc1Br)C1CCNCC1,0.68%
15,CCN(CC)CCCN(C(=O)c1cc2c(C)nn(-c3ccccc3)c2s1)c1nc(-c2ccc(OC)cc2)cs1,8.72%
16,COc1ccc2nccc([C@@H](O)CN3CCC(NC(=O)C(c4cc5ccccc5o4)N4CCC(Cc5ccccc5)CC4)CC3)c2c1 (stereo not given in full),2.23%
17,Cn1cc(CN2CCCC(COC(c3ccc(F)cc3)c3ccc(F)cc3)C2)cn1 (stereo not given),1.84%
18,CS(=O)(=O)n1c(CN2CCN(c3ncc(C(F)(F)F)cc3Cl)CC2)nc2ccccc21,5%
19,Cc1cc(OCCCN2CCCCC2)ccc1NC(=O)COc1ccc(Cl)cc1C(=O)c1cc(Cl)cc(C#N)c1,5.79%
20,O=C(NC1CCCCN(Cc2ccccc2O)C1)c1ccc(-c2ccccc2)cc1 (stereo not given),2.4%

row,Structure (SMILES),inhibition
1,FC(F)(F)c1ccc2[nH]c(-c3cccc(-c4ccc(CNCc5cnn(-c6ccccc6)n5)cc4)c3)nc2c1,2.19%
2,C=CCc1cccc(CN2CCC(c3cc(O)nc(-c4ccccn4)n3)CC2)c1O,0.24%
3,NCc1cccc(-c2ccc3ccnc(N)c3c2)c1,1.2%
4,CCN1CCN(C(=O)NC(C(=O)N(C)Cc2ccc(-c3ccc(C(F)(F)F)cc3)cc2)c2cccs2)C(=O)C1=O (stereo not given),1.3%
5,COc1ccc2nc(-c3ccccc3)cc(N/N=C/c3ccc([N+](=O)[O-])cc3)c2c1,2.43%
6,Cc1ccc2c(N/N=C/c3cccc([N+](=O)[O-])c3)cc(C)nc2c1,3.94%
7,CCCCc1ccc(-c2nc(NC(=O)Nc3[nH]c(-c4ccccc4)nc3C(=O)OCC)c(C(=O)OCC)[nH]2)cc1,-0.95%
8,C=CCOC(=O)N1CCC(CNCc2cccc(-c3ccc(-c4nc5cccc(C)c5[nH]4)cc3)c2)C1 (stereo not given),9.02%
9,O=c1cc(NCCCCNCc2cccc(C(F)(F)F)c2)[nH]c2ccccc12,5.78%
10,Cc1cccc2nc(-c3cccc(-c4cccc(NC(=O)C5CC(=O)Nc6ccccc65)c4)c3)[nH]c12 (stereo not given),5.82%
11,Cc1ccc(CNC(=O)[C@H](CC(C)C)Nc2cc(C)nc(NCC3CCCCC3)n2)cc1,9.26%
12,C=CCc1cc(C2CCN(CCCCNC(=O)c3ccc(-c4ccc(C#N)cc4)cc3)CC2)c(OCC(N)=O)c2c1CCCC2,3.22%
13,Cc1c(CC(=O)NCCC2CCN(CCCCCNC(=O)/C=C/c3ccc(Cl)c(Cl)c3)CC2)sc2ccc(Cl)cc12,6.13%
14,COc1ccc(-c2cc(-c3nc4cc(CN)ccc4[nH]3)c(=O)n(C)c2)cc1OC,-0.74%
15,N#Cc1cccc(-c2nc(NCc3cccc(C(F)(F)F)c3)nn2-c2cccc(C(F)(F)F)c2)c1,-0.56%
16,COc1ccc(COc2cc(NCCCN)nc3ccccc23)cc1,4.46%
17,CCCCCCCCc1c(C)[nH]c(C)c(Cl)c1=O,-0.99%
18,COc1ccc(-n2ccnc2)cc1CNC1CCN(CC2Cn3c(=O)ccc4ccc(F)c2c43)CC1 (stereo not given),5.24%
19,Clc1ccc(CNc2nc(NCCc3c[nH]cn3)nc(Nc3ccc4c(c3)OCO4)n2)cc1,3.66%
20,O=C(/C=C/c1ccc(Br)cc1)NCCCCCN1CCC(c2c[nH]c3ccccc23)CC1,12.7%
